Compounds with a hit are over-represented: about 3.6% of the library has one in this group of screens.
Epigenetic derep – Quantitative High-Throughput Screen for Regulators of Epigenetic Control; Potency, µM (titrated, usually from 53.9 µM), hits mostly activators; murine LDR cells, GFP reporter derepression, 30 h; AID 1865, 2009; 280,000 compounds, 0.2% hits; note: nearly all actives have a fitted effect of over 60% in size
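GFP-positive cell count by laser-scanning cytometry (objects 20–120 um) after 30 h, 37 C compound exposure of murine LDR cells; reporter is CMV-GFP integrated at a silenced locus, inducible by HDAC or DNMT inhibitors.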
IMPase Li inh – qHTS Assay for Identifying the Cell-Membrane Permeable IMPase Inhibitors: Potentiation with Lithium; CHO-M1 cells, IP1 TR-FRET (IP-One), carbachol + lithium; Potency, µM (titrated, usually from 59.4 µM), actives largely listed as inhibitors; 210,000 compounds, 0.35% hits; AID 1457, 2008;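 note: IP1 builds up when IMPase is blocked and the TR-FRET signal falls; nearly all actives have a fitted effect of over 50% in size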
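Lithium-sensitised IP1 accumulation assay; M1-expressing CHO cells treated 30 min at 37C with compound. Competitive antibody detection by time-resolved FRET followed a 10 min room-temperature lysis step.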
Sfp inh – qHTS Assay for Inhibitors of Bacillus subtilis Sfp phosphopantetheinyl transferase (PPTase); 4'-phosphopantetheinyl transferase ffp (Bacillus subtilis), Q9F4F7; Biochemical Sfp PPTase activity, qHTS; Potency, µM, actives largely listed as inhibitors; 310,000 compounds, 3.5% hits;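 note: the enzyme is Sfp with the accession as filed and its product quenches rhodamine fluorescence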
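Fluorescence-quenching assay: 15 nM Sfp-PPTase preincubated 15 min at room temperature with compound, then 5 uM rhodamine-CoA and 12.5 uM BHQ-2-labelled YbbR peptide added. Fluorescence (ex 525/em 598 nm) read at start and after 30 min; difference gives rate.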
KAT2A inh – qHTS Assay for Inhibitors of GCN5L2; Histone acetyltransferase KAT2A (Homo sapiens), Q92830; GCN5L2 HAT assay, ThioGlo1 CoA-SH fluorescence; Potency, µM (highest dose often 58.9 µM), usual class: inhibitors; 390,000 compounds, 0.21% hits; AID 504327, 2011
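GCN5L2 (20nM final) in 50mM HEPES, 0.1mM EDTA pH 7.5, 0.01% Tween-20 was preincubated 15 min at room temperature with compound, then given ThioGlo1 (50uM), H3(1-25) peptide (75uM) and acetyl-CoA (70uM); CoA-thiol fluorescence (Ex340/Em540) was read at 0 and 20 min.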
NPSR antag – qHTS Assay for Antagonists of the Neuropeptide S Receptor: cAMP Signal Transduction; Q6W5P4; CHO-NPSR cells, cAMP TR-FRET, antagonist mode; Potency, µM (doses to about 38.3 µM), actives largely listed as inhibitors; 220,000 compounds, 1% hits; note: nearly all actives have a fitted effect of over 50% in size
KDM4E inh – qHTS Assay for Inhibitors of Human Jumonji Domain Containing 2E (JMJD2E); Lysine-specific demethylase 4E (Homo sapiens), B2RXH2; JMJD2E catalytic domain, FDH-coupled NADH fluorescence (FDH is formaldehyde dehydrogenase); Potency, µM (titrated, usually from 57.1 µM), actives largely listed as inhibitors; 230,000 compounds, 1.6% hits; AID 2147, 2009; active = well fitted inhibition curve with a large enough effect, not every such curve was filed as active; inconclusive = small, poorly fitted or top-dose-only effect, or another doubt; inactive = no such curve, though single readings can be large or run the other way; note: nearly all actives have a fitted effect of over 50% in size
Target sequence (B2RXH2 1-337 limits assumed): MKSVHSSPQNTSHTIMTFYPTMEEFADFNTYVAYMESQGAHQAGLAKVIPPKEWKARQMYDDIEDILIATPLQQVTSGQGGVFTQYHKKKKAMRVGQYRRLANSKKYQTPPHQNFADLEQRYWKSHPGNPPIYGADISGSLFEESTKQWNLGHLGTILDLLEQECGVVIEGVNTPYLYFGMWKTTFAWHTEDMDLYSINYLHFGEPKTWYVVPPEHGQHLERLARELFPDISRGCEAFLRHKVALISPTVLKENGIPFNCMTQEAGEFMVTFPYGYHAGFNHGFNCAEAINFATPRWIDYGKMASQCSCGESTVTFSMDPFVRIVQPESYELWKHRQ
Each line names hits and unclear results; the compound was inactive in the other large screens. Unless noted, calls come from the whole dose curve; as a rule, active = well fitted curve in the direction sought with a large enough effect; inconclusive = small, poorly fitted or top-dose-only effect, or another doubt; inactive = no such curve, though single readings can be large; an effect the other way counts as inactive or inconclusive.

N#Cc1cc(C#N)c(N2CCN(c3ccccn3)CC2)nc1N	IMPase Li inh 28µM
CCOC(=O)c1cccc(NC(=O)c2ccc3c(c2)OCO3)c1	none (no result: Epigenetic derep, IMPase Li inh, NPSR antag, KDM4E inh)
COc1ccc2c(c1)Cc1sc(NC(=O)c3ccco3)nc1-2	none
Cc1ccc(N/C=C2/Sc3ccccc3NC2=O)cc1	Epigenetic derep inconclusive
CCCCC(C(=O)N/N=C/c1ccccn1)C(=O)N/N=C/c1ccccn1	Sfp inh 35.5µM, KAT2A inh inconclusive (no result: IMPase Li inh)
c1ccc(CN2CCC3(CC2)Nc2ccccc2CO3)cc1	none
O=C(Cc1coc2cc3c(cc12)CCC3)OCc1cc(=O)n2c(n1)sc1ccccc12	Sfp inh 40µM, KDM4E inh inconclusive
Cc1ccc2cc(C#N)c(SCC(=O)NNC(=O)Cc3ccccc3)nc2c1	IMPase Li inh 13µM, NPSR antag 7.9µM
CCCCC[n+]1ccn(-c2nc3ccccc3nc2[N-]S(=O)(=O)c2ccccc2)c1	Sfp inh 35.5µM, KDM4E inh inconclusive (no result: IMPase Li inh)
N#Cc1c(N)sc(=S)c2c1CCN(Cc1ccccc1)C2	Sfp inh 3.55µM, KAT2A inh inconclusive, KDM4E inh inconclusive
CN(Cc1nccs1)C(=O)CC1C(=O)NCCN1Cc1ccc(-c2ccccc2)cc1 (centres undefined)	Sfp inh 45µM, KDM4E inh inconclusive (no result: IMPase Li inh)
C#CC(=O)N(c1cccc(OC)c1)C(C(=O)NC1CCCC1)c1cccs1 (centres undefined)	Epigenetic derep inconclusive, KAT2A inh inconclusive, NPSR antag 4µM
COC(=O)c1ccccc1NC(=O)c1ccc(COc2cccc3ccccc23)o1	Sfp inh 56.2µM, KDM4E inh inconclusive
COc1ccc2nc(NC(=O)c3ccc(-c4cccc([N+](=O)[O-])c4)o3)sc2c1	none
COc1cccc2c1C(=O)c1c(O)c3c(c(O)c1C2=O)C[C@@](O)(C(=O)CO)C[C@@H]3O[C@@H]1C[C@H](N)[C@H](O)[C@H](C)O1	Epigenetic derep inconclusive, KDM4E inh 22.4µM (no result: KAT2A inh, NPSR antag)
O=C1CC(c2ccco2)CC(O)=C1C=Nc1ccc(Br)cc1 (centres undefined)	Sfp inh 56µM, KDM4E inh inconclusive
CCC(=O)n1nc(-c2ccco2)nc1SCc1ccccc1	Sfp inh 45µM
Cn1c2cc(B(O)O)sc2c2cnn(Cc3ccc(F)cc3F)c(=O)c21	none (no result: Epigenetic derep, IMPase Li inh, Sfp inh, NPSR antag, KDM4E inh)
O=C(NS(=O)(=O)c1ccc(F)cc1)O[C@@H]1C(=O)c2cc(Br)ccc2O[C@H]1c1ccc2c(c1)OCO2	none (no result: KAT2A inh, NPSR antag)
CO[C@H]1COC(=O)[C@@H](CCSC)NC(=O)C/C=C\[C@@H](C)[C@H](OC)COC(=O)[C@@H](OCc2ccccc2)/C=C\[C@@H]1C	none (no result: IMPase Li inh, KAT2A inh, NPSR antag, KDM4E inh)
CC(=O)NS(=O)(=O)c1ccc2sc(C)nc2c1	Sfp inh 79µM (no result: IMPase Li inh)
CCOC(=O)c1c(C)[nH]sc1=S	IMPase Li inh 14.1µM, Sfp inh inconclusive, KAT2A inh inconclusive, NPSR antag inconclusive, KDM4E inh inconclusive
COc1cc(C(=O)N/N=C/c2ccccn2)cc(OC)c1OC	Sfp inh 56.2µM, KDM4E inh inconclusive
COc1ccc2c(c1O)-c1ccccc1CCN(C)C2	none
CC(C)C[C@H](NC(=O)[C@H](CC(C)C)NC(=O)[C@H](CCC(N)=O)NC(=O)[C@H](CO)NC(=O)[C@@H]1CCCN1C(=O)[C@H](CO)NC(=O)[C@H](CO)NC(=O)[C@@H](NC(=O)[C@H](Cc1cnc[nH]1)NC(=O)[C@H](CCC(=O)O)NC(=O)[C@H](Cc1ccc(O)cc1)NC(=O)[C@H](CCCCN)NC(=O)[C@H](CCC(N)=O)NC(=O)[C@H](Cc1ccc(O)cc1)NC(=O)[C@H](CC(=O)O)NC(=O)[C@@H](NC(=O)[C@@H]1CCCN1C(=O)[C@H](CC(=O)O)NC(=O)[C@H](CC(N)=O)NC(=O)[C@H](CC(=O)O)NC(=O)CNC(=O)[C@H](CC(=O)O)NC(=O)[C@@H]1CCCN1C(=O)[C@H](CCC(N)=O)NC(=O)[C@H](Cc1ccc(O)cc1)NC(=O)[C@H](C)NC(=O)[C@H](Cc1c[nH]c2ccccc12)NC(=O)[C@H](Cc1ccccc1)NC(=O)[C@@H](NC(=O)[C@@H](N)CO)[C@@H](C)O)[C@@H](C)O)[C@@H](C)O)C(=O)N[C@@H](C)C(=O)N1CCC[C@H]1C(=O)NCC(=O)N[C@@H](CC(=O)O)C(=O)N[C@@H](Cc1ccc(O)cc1)C(=O)O	none (no result: Epigenetic derep, IMPase Li inh, NPSR antag, KDM4E inh)
CSc1nsc(/C=C/Nc2ccc(F)cc2F)c1C#N	Epigenetic derep 3.98µM, KDM4E inh inconclusive
COC(=O)[C@H]1O[C@@H](c2cc(OC)c(C)c(OC)c2OCc2ccccc2)[C@H](C)[C@H]2O[C@@]12C	none (no result: KAT2A inh, NPSR antag)
COC(=O)c1ccccc1NC(=O)CSc1[nH]c(=O)cc(C)c1C#N	none
Cc1sccc1C1C(C#N)=C(N)SC(N)=C1C#N	IMPase Li inh inconclusive, Sfp inh 18µM
CCC1(C)Cc2c(sc(NC(=O)CCC(=O)O)c2C#N)CO1 (centres undefined)	none
Clc1nssc1=Nc1nncs1	KAT2A inh 2.2µM (no result: Epigenetic derep, IMPase Li inh, Sfp inh, NPSR antag, KDM4E inh)

Source: PubChem BioAssay
